The subject of test [1] is Jurkat. The experiment in a line: mean cell size (FSC-A) relative to DMSO control (fraction of control); higher = larger cells. As to conditions: 48 h. Summed up: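 Jurkat cells seeded at 600 cells/µl were incubated 1 h, then exposed for 48h to the Enzo Screen-Well FDA Approved Drug Library v2.0 at 25µM in 0.9% (v/v) final DMSO. Drugs that cut counts below 20% of controls were diluted 10-fold and retested, down to 25nM. Cell count and mean cell size (forward scatter area) were read on an Accuri C6 flow cytometer, relative to solvent-only controls. Plates held 6-12 controls; values are means of 3 biological replicates.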

The subject of test [2] is Jurkat. The experiment in a line: cell count relative to DMSO control (fraction of control); higher = more cells (less growth inhibition). The note with it: 48 h.

Counter-ions that a name gives are not always drawn. ± gives the standard deviation.

Experimental findings from the supplement of paper PMC4709259 are described below.

In the case of `NC[C@H]1O[C@H](O[C@H]2[C@H](O)[C@@H](O[C@H]3O[C@H](CO)[C@@H](O)[C@H](N)[C@H]3O)[C@H](N)C[C@@H]2N)[C@H](O)[C@@H](O)[C@@H]1O` [Kanamycin Sulfate] (concentration: 25 µM), the mean cell size in the test with Jurkat [1] was found to be 0.919 ± 0.013. Besides, the cell count in the test on Jurkat [2] amounted to 1.06 ± 0.08.
On the same counts, the results for `CCN(CC)C(=O)/C(C#N)=C/c1cc(O)c(O)c([N+](=O)[O-])c1` [Entacapone] (concentration: 25 µM) are 1.06 ± 0.055 and 0.519 ± 0.059.
On the same counts, the results for `C#C[C@]1(O)CC[C@H]2[C@@H]3CCC4=CCCC[C@@H]4[C@H]3C(=C)C[C@@]21CC` [Desogestrel] (concentration: 25 µM) are 0.943 ± 0.018 and 1.03 ± 0.027.
For `CNCCC(Oc1ccc(C(F)(F)F)cc1)c1ccccc1` (stereo not drawn) [Fluoxetine·HCl] (concentration: 25 µM) the same measures were 0.992 ± 0.039 and 0.68 ± 0.14.
Take `COc1ccc2c3c1O[C@H]1C[C@@H](O)C=C[C@@]31CCN(C)C2` [Galantamine·HBr] (concentration: 25 µM): the mean cell size in the test with Jurkat [1] was 0.976 ± 0.01. The same molecule displayed a cell count with Jurkat [2] of 0.701 ± 0.14.
In turn, `CCCN1CCCC[C@H]1C(=O)Nc1c(C)cccc1C` [Ropivacaine·HCl Monohydrate] (concentration: 25 µM) had a mean cell size in the test on Jurkat [1] of 0.978 ± 0.014. In the test on Jurkat [2], this molecule returned a cell count of 0.995 ± 0.057.
On the same counts, the results for `C#C[C@]1(O)CC[C@H]2[C@@H]3CCC4=CC(=O)CC[C@@H]4[C@H]3C(=C)C[C@@]21CC` [Etonogestrel] (concentration: 25 µM) are 0.997 ± 0.025 and 0.557 ± 0.013.
On the same counts, the results for `Nc1ccn([C@@H]2CS[C@H](CO)O2)c(=O)n1` [Lamivudine] (concentration: 25 µM) are 0.995 ± 0.046 and 0.624 ± 0.13.
In the test on Jurkat [1], `NCc1ccc(S(N)(=O)=O)cc1` [Mafenide·HCl] (concentration: 25 µM) displayed a mean cell size of 0.92 ± 0.056. In the test with Jurkat [2], the cell count was found to be 1.17 ± 0.04.
Take `Cc1nnc(C(C)C)n1C1C[C@H]2CC[C@@H](C1)N2CC[C@H](NC(=O)C1CCC(F)(F)CC1)c1ccccc1` (stereo in doubt) [Maraviroc] (concentration: 25 µM): the mean cell size with Jurkat [1] was 1 ± 0.044. In the test on Jurkat [2], the cell count amounted to 0.668 ± 0.062.
On the same counts, the results for `CCCCCCCCCC(=O)N[C@@H](Cc1c[nH]c2ccccc12)C(=O)N[C@H](CC(N)=O)C(=O)N[C@@H](CC(=O)O)C(=O)N[C@@H]1C(=O)NCC(=O)N[C@@H](CCCN)C(=O)N[C@@H](CC(=O)O)C(=O)N[C@H](C)C(=O)N[C@@H](CC(=O)O)C(=O)NCC(=O)N[C@H](CO)C(=O)N[C@@H]([C@H](C)CC(=O)O)C(=O)N[C@@H](CC(=O)c2ccccc2N)C(=O)O[C@@H]1C` [Daptomycin] (concentration: 25 µM) are 0.975 ± 0.025 and 0.917 ± 0.039.
In the test on Jurkat [1], `Clc1ccc2c(c1)C(N1CCNCC1)=Nc1ccccc1O2` [Amoxapine] (concentration: 25 µM) gave a mean cell size of 1.03 ± 0.013. In the test with Jurkat [2], this molecule gave a cell count of 0.538 ± 0.073.
For `CN(N=O)C(=O)N[C@@H]1[C@@H](O)[C@H](O)[C@@H](CO)O[C@@H]1O` [Streptozocin] (concentration: 25 µM) the same measures were 0.939 ± 0.014 and 0.897 ± 0.034.
On the same counts, the results for `CC[C@H](C)C(=O)O[C@H]1C[C@H](O)C=C2C=C[C@H](C)[C@H](CC[C@@H](O)C[C@@H](O)CC(=O)O)[C@H]21` [Pravastatin·Na] (concentration: 25 µM) are 1.07 ± 0.028 and 0.771 ± 0.15.
On the same counts, the results for `CC(S)C(=O)NCC(=O)O` (stereo not drawn) [Tiopronin] (concentration: 25 µM) are 0.956 ± 0.016 and 0.864 ± 0.17.
Molecule `CC(=O)OCC(=O)[C@@]12OC(C)(C)O[C@@H]1C[C@H]1[C@@H]3C[C@H](F)C4=CC(=O)C=C[C@]4(C)[C@@]3(F)[C@@H](O)C[C@@]12C` [Fluocinonide] (concentration: 25 µM) came in with a mean cell size in the test with Jurkat [1] of 0.944 ± 0.027. Moreover, the cell count with Jurkat [2] stood at 0.551 ± 0.03.
On the same counts, the results for `CC(=O)Nc1ccc(O)cc1` [Acetaminophen] (concentration: 25 µM) are 1.03 ± 0.037 and 0.891 ± 0.031.
In the test on Jurkat [1], `O=C1C(=O)c2ccccc2C(O)=C1C1CCC(c2ccc(Cl)cc2)CC1` (stereo not drawn) [Atovaquone] (concentration: 25 µM) had a mean cell size of 0.91 ± 0.015. In addition, the cell count in the test with Jurkat [2] is 0.462 ± 0.039.
On the same counts, the results for `Cc1ccc(C(=O)c2cc(O)c(O)c([N+](=O)[O-])c2)cc1` [Tolcapone] (concentration: 25 µM) are 0.966 ± 0.023 and 0.864 ± 0.15.
